The values that follow come from PubChem BioAssay AID2417 (National Center for Advancing Translational Sciences (NCATS), 2010).

Hit rate of the full screen: of about 140,000 compounds, about 4,300 (3.1%) were called active. Another 21% or so got no clear call; they are omitted.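 The calls were made as follows: active = readout at or below -70, meaning at least 70% loss of cells showing the perinucleolar compartment, a nuclear body marking cancer cells; inconclusive = readout between -30 and a set limit; inactive = the rest.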 Only a selection was taken, and actives are over-represented in it overall.

The nature of this experiment: High Content Assay for Compounds that inhibit the Assembly of the Perinucleolar Compartment.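 Also: plate controls were DMSO wells for no effect and camptothecin positive control wells for full effect.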 The note with it: PC3M PTB-GFP, PNC prevalence imaging, 16 h; at 10 µM; hits give low values. Put shortly:
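Compounds are pinned in duplicate onto adhered PC3M cells stably expressing GFP-tagged PTB and incubated 16 h at 37 C. Cells are then fixed, nuclei stained with Hoechst, and PNC-positive cells counted.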
In the case of `CC(C)(C)NC(=O)C(=O)NCc1ccncc1`, the activity change (PNC), negative = inhibition is -17.6% (inactive).

On to `O=C(/C=C/c1cnc2ccccc2n1)NC1CCCCCC1`, for which the activity change (PNC), negative = inhibition is -24.3% (inactive).

As for `COc1cccc(NC(=O)Cn2cnc3sc(C)c(S(=O)(=O)N4CCN(C)CC4)c3c2=O)c1`, the activity change (PNC), negative = inhibition is -100% (active).

In the case of `COc1cc(/C=N/NC(=O)Nc2ccccc2)ccc1OCCOc1ccccc1C`, the activity change (PNC), negative = inhibition was -16.5% (inactive).

For `Cc1onc(-c2ccccc2Cl)c1C(=O)NCCn1ccc2ccccc21`, the activity change (PNC), negative = inhibition is -12.7% (inactive).

`COCc1[nH]nc2c1C(C1C=CCCC1)C(C#N)=C(N)O2` (stereo unspecified): the activity change (PNC), negative = inhibition is -107% (active).

Regarding `Cc1noc(COc2ccccc2OCC(O)CNC(C)(C)C)n1` (stereo unspecified), the activity change (PNC), negative = inhibition is -3.16% (inactive).

As to `C[C@@H](O)c1nc2ccccc2n1N`, the activity change (PNC), negative = inhibition was -14.7% (inactive).

Consider `COc1ccc(S(=O)(=O)Nc2ccc(S(=O)(=O)N3CCCCC3)cc2)cc1OC`, for which the activity change (PNC), negative = inhibition is -88.7% (active).

With `O=C(N/N=C\c1ccc(Br)cc1)c1ccc(Cn2cccn2)o1`, the activity change (PNC), negative = inhibition is -11.4% (inactive).

Regarding `O=C(NCCc1ccccc1)/C(=C\c1ccc([N+](=O)[O-])cc1)NC(=O)c1ccccc1`, the activity change (PNC), negative = inhibition is -6.81% (inactive).

Turning to `O=C(N/N=C/c1ccc(O)cc1)/C(=C/c1ccc([N+](=O)[O-])cc1)NC(=O)c1ccccc1`, the activity change (PNC), negative = inhibition was -101% (active).

Take `O=C(c1ccc(-n2cnnn2)cc1)N1CCN(C(c2ccccc2)c2ccccc2)CC1`: the activity change (PNC), negative = inhibition is -100% (active).

For the compound `Cc1c(C2=CCN(S(=O)(=O)c3ccc(Cl)cc3)CC2)c2ccccc2n1C`, the activity change (PNC), negative = inhibition is 30.7% (inactive).

In the case of `Cc1cccc(N2CCN(C(=O)/C=C/c3ccco3)CC2)c1C`, the activity change (PNC), negative = inhibition was 16.7% (inactive).

Turning to `COc1cccc(NC(=S)NCc2ccco2)c1`, the activity change (PNC), negative = inhibition was 14.5% (inactive).

As to `O=C(Nc1nc2ccccc2s1)c1ccc2c(c1)OCO2`, the activity change (PNC), negative = inhibition was 62.8% (inactive).

As for `COc1ccc(C(=O)Nc2ccc(S(=O)(=O)Nc3onc(C)c3C)cc2)cc1OC`, the activity change (PNC), negative = inhibition is 85.8% (inactive).

Turning to `CCCOC(=O)c1[nH]c2c(c1C)C(=O)CC(c1cc(OC)c(OC)c(OC)c1)C2` (stereo unspecified), the activity change (PNC), negative = inhibition was 10.3% (inactive).

Take `CC1Cc2ccccc2N1C(=O)CSc1nc2ccccc2o1` (stereo unspecified): the activity change (PNC), negative = inhibition is 31.3% (inactive).

On to `O=C(Nc1cccc2cccnc12)c1cccc(N2C(=O)CCC2=O)c1`, for which the activity change (PNC), negative = inhibition was -100% (active).

Turning to `Cc1ccnc(NS(=O)(=O)c2ccc(NC(=O)c3ccc(S(=O)(=O)N4CCOCC4)cc3)cc2)n1`, the activity change (PNC), negative = inhibition is -19.3% (inactive).

For `N=c1c2c(-c3ccccc3)c(-c3ccccc3)n(Cc3ccccc3)c2ncn1CCCO`, the activity change (PNC), negative = inhibition is -90.2% (active).

On to `CCCC/S(C)=N/S(=O)(=O)c1ccc(C)cc1` (stereo unspecified), for which the activity change (PNC), negative = inhibition is 24.9% (inactive).

With `COc1ccc(-c2cc3ccc(OCc4nn[nH]n4)cc3oc2=O)cc1`, the activity change (PNC), negative = inhibition was -119% (active).

On to `COc1ccc(-c2nc(-c3ccccc3)no2)c(OC)c1`, for which the activity change (PNC), negative = inhibition was -102% (active).

With `O=C(CN1C(=O)NC2(CCCCCC2)C1=O)NCc1cccs1`, the activity change (PNC), negative = inhibition was -4.41% (inactive).

As for `Nc1nc(NCCCN2CCOCC2)nc(Nc2ccccc2)c1[N+](=O)[O-]`, the activity change (PNC), negative = inhibition is -16.9% (inactive).

As to `Cc1cc(C)nc(NC(=O)c2cccc([N+](=O)[O-])c2)c1`, the activity change (PNC), negative = inhibition is 69% (inactive).

In the case of `O=C(ON=C1CCN(S(=O)(=O)c2ccccc2)CC1)c1ccc(Cl)cc1`, the activity change (PNC), negative = inhibition was -100% (active).

Turning to `COc1ccc(NC(=S)NCc2cccs2)c(OC)c1`, the activity change (PNC), negative = inhibition is -5.37% (inactive).

In the case of `CCOC(=O)c1cccnc1NC(=O)c1ccncc1`, the activity change (PNC), negative = inhibition was -1.7% (inactive).

On to `Cc1ccccc1CN(c1ccc(C(=O)NCC2CCCO2)cc1)S(C)(=O)=O` (stereo unspecified), for which the activity change (PNC), negative = inhibition was -1.65% (inactive).

`Cc1nc2scc(-c3cccs3)c2c(=O)n1N`: the activity change (PNC), negative = inhibition was 38.3% (inactive).

On to `COc1ccc(NC(=O)Nc2ccc3nc(C)c(C)nc3c2)cc1`, for which the activity change (PNC), negative = inhibition is 5.41% (inactive).

Take `CCOC(=O)C1CCN(C(=O)/C=C/c2cc(OC)c(OC)c(OC)c2)CC1`: the activity change (PNC), negative = inhibition is 5.16% (inactive).

On to `Cc1cccc2cc(C#N)c(N3CCCC3)nc12`, for which the activity change (PNC), negative = inhibition was -8.64% (inactive).

On to `CC(C)(C)n1nnc(CCc2nnn(C(C)(C)C)n2)n1`, for which the activity change (PNC), negative = inhibition was -91.9% (active).

As to `Cc1c(Cl)cccc1NC(=O)Nc1ccc(C(=O)N2CCCC2)cc1`, the activity change (PNC), negative = inhibition is -83.7% (active).

Take `O=C(Cc1ccc(S(=O)(=O)N2CCOCC2)s1)NCCC(c1ccccc1)c1ccccc1`: the activity change (PNC), negative = inhibition was 44.4% (inactive).

For the compound `N#CC1=C(N)Oc2c(sc3ccccc23)C1c1ccco1` (stereo unspecified), the activity change (PNC), negative = inhibition was -91.1% (active).

As for `O=C(Nn1c(-c2ccc(Cl)cc2)nc2ccccc2c1=O)c1cccnc1Cl`, the activity change (PNC), negative = inhibition was 8.85% (inactive).

Regarding `COc1cc(NC(=S)NNC(=O)CC(C)C)c(OC)cc1Cl`, the activity change (PNC), negative = inhibition was 20.5% (inactive).

For `COc1cc(C(=O)Nc2cc(C(F)(F)F)ccc2N2CCOCC2)ccc1O`, the activity change (PNC), negative = inhibition was 44.6% (inactive).

As to `O=S(=O)(/N=C(/Nc1ccccn1)c1ccccc1)c1ccc(Cl)cc1`, the activity change (PNC), negative = inhibition is -25.2% (inactive).

On to `COCCCNCCOCCOc1ccc(Cl)cc1Br`, for which the activity change (PNC), negative = inhibition is 40.2% (inactive).

Take `Cc1ccn(-c2cccc(-n3ccc(C)n3)n2)n1`: the activity change (PNC), negative = inhibition was -4.25% (inactive).

As to `CCOC(=O)C1=C(CC)Nc2ccccc2N=C1NC(=O)c1cccc(S(=O)(=O)N2CCCC2)c1`, the activity change (PNC), negative = inhibition was -114% (active).

Turning to `O=C(CN1CCN(C2CCCCC2)CC1)Nc1ccccc1N1CCCCC1`, the activity change (PNC), negative = inhibition is -8.13% (inactive).

`C=CCn1c(SCC(=O)c2ccc(Br)cc2)nnc1C(C)NC(=O)Cc1ccc(OC)cc1` (stereo unspecified): the activity change (PNC), negative = inhibition is 11.4% (inactive).

`c1ccc(-n2nc3ccccc3n2)cc1`: the activity change (PNC), negative = inhibition is -3.58% (inactive).

With `O=c1cc(CN2CCN(S(=O)(=O)/C=C/c3ccccc3)CC2)c2ccc(O)cc2o1`, the activity change (PNC), negative = inhibition was -11.6% (inactive).

Take `O=C(Cn1c(-c2ccccn2)nc2ccccc21)NCCN1CCOCC1`: the activity change (PNC), negative = inhibition is 42.9% (inactive).

Consider `CCc1ccc2c(c1)C(c1ccc([N+](=O)[O-])cc1)=NNC(c1ccccc1)=N2`, for which the activity change (PNC), negative = inhibition is 34.2% (inactive).

As to `CCCN=C1NC(=O)C(CC(=O)NCCc2ccc(OC)c(OC)c2)S1` (stereo unspecified), the activity change (PNC), negative = inhibition is 58.6% (inactive).

As to `COc1cc2c(cc1/C=C1/NC(=O)N(c3ccccc3)C1=O)OCO2`, the activity change (PNC), negative = inhibition is -20.8% (inactive).

For the compound `Cc1ccccc1NC(=S)N(CCCN1CCOCC1)Cc1cccs1`, the activity change (PNC), negative = inhibition is 27.2% (inactive).

Regarding `COc1ccc(C(CC(=O)O)NC(=O)Cc2ccccc2)cc1` (stereo unspecified), the activity change (PNC), negative = inhibition is -1.4% (inactive).

Take `CCOC(=O)c1sc(NC(=O)c2cc(S(=O)(=O)N3CCOCC3)ccc2C)nc1C`: the activity change (PNC), negative = inhibition was -23.4% (inactive).

`CCC(C)(C)C1CCC(=NNC(=O)c2ccc(Br)o2)CC1` (stereo unspecified): the activity change (PNC), negative = inhibition is -3.73% (inactive).

Regarding `N#CCCN1CCN(S(=O)(=O)c2ccc(S(=O)(=O)NC3CC3)cc2)CC1`, the activity change (PNC), negative = inhibition is -11.6% (inactive).
